Measured values taken from PubChem BioAssay (Tox21).
Several values for one entry are separate records, joined by “and”; a condition that tells them apart may be missing. Identical values can stand only once. Records with an inconclusive call do not appear. Activity calls are given as the source filed them. Unless noted, the call rests on the fitted dose curve; in most records, active means well fitted curve in the direction sought with a large enough effect in the repeat runs; inconclusive means weak or mixed curves; inactive means no such curve, though single readings can be large; an effect the other way counts as inactive or inconclusive.

Key:
[1] = qHTS assay for small molecule agonists of the p53 signaling pathway (AID 651631; calls by dose curve; further: nearly all actives have a fitted effect of over 15% in size)
Summary of the method: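 Stably transfected HCT-116 cells (beta-lactamase behind p53 response elements) get compounds after a 5 h settling period; 16 h later at 37 °C, FRET substrate is loaded and fluorescence read after 2 h.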

[2] = qHTS assay for small molecules that induce genotoxicity in human embryonic kidney cells expressing luciferase-tagged ATAD5 (AID 651632); further: nearly all actives have a fitted effect of over 15% in size; further: potency means the concentration at half of the fitted maximal effect
Summary of the method: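 HEK293T cells carrying luciferase-tagged ATAD5 were given compound or DMSO vehicle and incubated 16 hr at 37C, 5% CO2. Luciferase activity was read after 30 min at room temperature with Amplite; a rise signals genotoxic stress.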

[3] = qHTS assay for small molecule agonists of the p53 signaling pathway - cell viability (AID 651633; calls by dose curve;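 further: p53RE-bla HCT reporter cells with a stable beta-lactamase p53 reporter; series mostly up to about 83 µM; nearly all actives have a fitted effect of over 30% in size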)
Summary of the method: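 Viability counter-read: CellTiter-Glo luminescence (30 min, room temperature) in the same p53RE-bla plates. These plates had been exposed to compounds for 16 h at 37 C.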

[4] = qHTS assay for small molecules that induce genotoxicity in human embryonic kidney cells expressing luciferase-tagged ATAD5 - cell viability (AID 651634; calls by dose curve; further: nearly all actives have a fitted effect of over 25% in size)
Summary of the method: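 HEK293T cells carrying luciferase-tagged ATAD5, 2,000 cells/well, exposed to compound for 15.5 hr at 37C. Viability read as live-cell protease activity by CellTiter-Fluor fluorescence after 30 min at 37C.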

[5] = qHTS assay for small molecule disruptors of the mitochondrial membrane potential - cell viability (AID 720634; calls by dose curve;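 further: human HepG2 liver cancer cells; series mostly up to about 83 µM; nearly all actives have a fitted effect of over 20% in size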)
Summary of the method: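 HepG2 cells, 2,000 per well, attached overnight, then treated 1 hr at 37 C, 5% CO2. Viability read as ATP by CellTiter-Glo luminescence after 30 min at room temperature. Read in the same wells as the m-MPI membrane-potential dye assay.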

[6] = qHTS assay for small molecule disruptors of the mitochondrial membrane potential (AID 720635); further: potency means the concentration at half of the fitted maximal effect
Summary of the method: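 Mitochondrial membrane potential tracked with Mito-MPS dye, red aggregates (ex 540/em 590 nm) against green monomers (ex 490/em 535 nm). Compound treatment 1 hr at 37C, dye 30 min in HepG2.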

[7] = qHTS assay to test for compound auto fluorescence at 590 nm (red) in HepG2 cells (AID 720674)
Summary of the method: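 We screened compounds on adherent HepG2 cells, incubating them for an hour at 37 C in 5% CO2 before reading emission at 590 nm under 540 nm excitation; values reflect equivalence to Rose Bengal sodium fluorescence.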

[8] = qHTS assay to test for compound auto fluorescence at 535 nm (green) in HepG2 cells (AID 720675)
[9] = qHTS assay to test for compound auto fluorescence at 460 nm (blue) in HEK293 cells (AID 720678)
Summary of the method: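 Cells were seeded and left to adhere for 4-5 hr at 37C. Compounds were then pin-transferred. After an overnight incubation at 37C under 5% CO2, intrinsic fluorescence at 405/460 nm was measured and referenced to triamterene.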

[10] = qHTS assay to test for compound auto fluorescence at 590 nm (red) in HEK293 cells (AID 720679)
Summary of the method: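 Each well held 2,000 HEK293 cells in medium containing 10% dialyzed FBS. Following 4-5 hr attachment at 37C, 23 nL test compound or DMSO was added; plates sat overnight, and red fluorescence (540/590nm) was recorded.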

[11] = qHTS assay to test for compound auto fluorescence at 535 nm (green) in HEK293 cells (AID 720680)
[12] = qHTS assay to test for compound auto fluorescence at 460 nm (blue) in HEK293 cell free culture (AID 720681)
Summary of the method: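 Blue fluorescence (Ex 405/Em 460 nm, triamterene-equivalent) was read immediately after pin transfer of compound or DMSO into medium (DMEM, 10% FBS) without cells.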

[13] = qHTS assay to test for compound auto fluorescence at 535 nm (green) in HEK293 cell free culture (AID 720682)
Summary of the method: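 Using fluorescein as calibrant, autofluorescence was quantified at 485/535 nm in cell-free DMEM containing 10% FBS after pintool addition of compound or vehicle.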

[14] = qHTS assay to test for compound auto fluorescence at 590 nm (red) in HEK293 cell free culture (AID 720683)
Summary of the method: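 Red-channel autofluorescence of compounds in culture medium (DMEM, 10% FBS), no cells, measured at 540/590 nm. Rose Bengal sodium is the reference fluorophore for equivalence.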

[15] = qHTS assay to test for compound auto fluorescence at 590 nm (red) in HepG2 cell free culture (AID 720684)
Summary of the method: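 Steps: dispense MEM/10% FBS medium, no cells; pin compound or DMSO vehicle; read red channel, Ex/Em 540/590 nm. Output given as Rose Bengal sodium equivalents.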

[16] = qHTS assay to test for compound auto fluorescence at 460 nm (blue) in HepG2 cell free culture (AID 720685)
Summary of the method: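 Compound (23 nL) or DMSO pinned into cell-free MEM with 10% FBS; blue fluorescence read at 405/460 nm excitation/emission, expressed as auto-fluorescence equivalency to triamterene.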

[17] = qHTS assay to test for compound auto fluorescence at 460 nm (blue) in HepG2 cells (AID 720687)
Summary of the method: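 Blue-channel autofluorescence (Ex/Em 405/460 nm, triamterene-equivalent) was measured after 1 hr compound exposure at 37 C, 5% CO2. Cells were HepG2, plated overnight at 37 C in MEM plus 10% FBS.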

[18] = molecular target: Glucocorticoid receptor (Homo sapiens) (UniProt P04150); experiment: qHTS assay to identify small molecule agonists of the glucocorticoid receptor (GR) signaling pathway (AID 720691; active means well fitted activation curve with a large enough effect in the signal ratio in the repeat runs, not every such curve was filed as active; the % refers to the signal ratio)
Summary of the method: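 GR-bla HeLa cells carrying a GRE-driven beta-lactamase reporter, exposed to compounds for 18 h at 37 C. Reporter activation read as fluorescence after 2 h with LiveBLAzer B/G FRET substrate at room temperature.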

[19] = molecular target: Glucocorticoid receptor (Homo sapiens) (UniProt P04150); experiment: qHTS assay to identify small molecule antagonists of the glucocorticoid receptor (GR) signaling pathway (AID 720692; active means well fitted inhibition curve with a large enough effect in the signal ratio in the repeat runs, not every such curve was filed as active; the % refers to the signal ratio)
Summary of the method: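 GR-bla HeLa cells carrying a GRE-driven beta-lactamase reporter received compound after 4 h plating, then dexamethasone (5 nM final). After 18 h at 37C, the FRET substrate was loaded for 2 h at room temperature and fluorescence read.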

[20] = qHTS assay to test for compound auto fluorescence at 535 nm (green) in HepG2 cell free culture (AID 720686)
On the % scale 0 is the no-effect control and ±100 the full control effect.

Glucocorticoid receptor (Homo sapiens), sequence (P04150 whole entry, looked up): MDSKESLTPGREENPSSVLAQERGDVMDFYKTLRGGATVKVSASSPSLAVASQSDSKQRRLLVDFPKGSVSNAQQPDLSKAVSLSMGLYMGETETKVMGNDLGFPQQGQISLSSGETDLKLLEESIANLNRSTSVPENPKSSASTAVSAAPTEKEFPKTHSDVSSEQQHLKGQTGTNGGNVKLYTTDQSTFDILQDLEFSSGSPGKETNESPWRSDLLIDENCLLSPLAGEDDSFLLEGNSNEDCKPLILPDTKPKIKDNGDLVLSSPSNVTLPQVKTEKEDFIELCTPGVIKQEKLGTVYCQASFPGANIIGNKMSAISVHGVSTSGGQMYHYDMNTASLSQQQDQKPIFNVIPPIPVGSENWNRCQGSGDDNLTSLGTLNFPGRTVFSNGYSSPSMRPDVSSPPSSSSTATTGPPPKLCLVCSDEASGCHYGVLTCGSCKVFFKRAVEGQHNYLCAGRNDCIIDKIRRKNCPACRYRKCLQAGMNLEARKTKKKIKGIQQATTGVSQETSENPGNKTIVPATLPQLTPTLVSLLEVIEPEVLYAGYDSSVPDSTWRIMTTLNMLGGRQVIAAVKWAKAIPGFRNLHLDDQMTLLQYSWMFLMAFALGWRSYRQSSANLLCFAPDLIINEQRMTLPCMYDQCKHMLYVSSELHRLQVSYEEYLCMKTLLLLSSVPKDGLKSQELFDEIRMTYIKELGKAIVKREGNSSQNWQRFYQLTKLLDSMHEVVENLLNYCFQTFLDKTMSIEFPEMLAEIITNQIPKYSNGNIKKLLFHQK

C[C@@H]1CCC[C@H](C)N1
inactive: Potency [1] | Potency [2] | Potency [3] | Potency [4] | outcome [5] | Potency [6] | fluorescence, relative to Rose Bengal [7] 0.289% [at 18.6 µM] | fluorescence, % of fluorescein control [8] 0.0643% [at 18.6 µM] | fluorescence, % of triamterene [9] 0.0181% [at 18.6 µM] | fluorescence, % of fluorescent control [10] 0.0043% [at 18.6 µM] | fluorescence, % of fluorescein [11] -0.0078% [at 18.6 µM] | fluorescence, % of fluorescent control [12] -0.0158% [at 18.6 µM] | activity change [13] 0.0087% [at 18.6 µM] | fluorescence, % of fluorescent control [14] -0.545% [at 18.6 µM] | fluorescence, % of Rose Bengal [15] 0.0262% [at 18.6 µM] | fluorescence, % of fluorescent control [16] -0.0314% [at 18.6 µM] | fluorescence, % of fluorescent control [17] 0.0179% [at 18.6 µM] | Potency [18] | Potency [19]

c1ccc(CCc2ccccc2)cc1
inactive: Potency [1] | Potency [2] | Potency [3] | Potency [4] | outcome [5] | Potency [6] | outcome [7] | outcome [8] | outcome [9] | outcome [10] | outcome [11] | outcome [12] | outcome [14] | outcome [16] | outcome [20] | outcome [17]

Cc1cccc(C)c1NC(=O)CC12CCCN1CCC2
inactive: Potency [1] | Potency [2] | Potency [3] | Potency [4] | outcome [5] | Potency [6] | outcome [7] | outcome [8] | outcome [9] | outcome [10] | outcome [12] | outcome [14] | outcome [15] | outcome [16] | outcome [20] | outcome [17] | Potency [18] | Potency [19]

CCN[C@@H]1C[C@H](N)[C@@H](OC2OC(CN)=CCC2N)[C@H](O)[C@H]1O[C@H]1OC[C@](C)(O)[C@H](NC)[C@H]1O (some centres not stated)
inactive: Potency [1] | Potency [2] | Potency [3] | Potency [4] | outcome [5] | Potency [6] | outcome [7] | outcome [8] | outcome [9] | outcome [10] | outcome [11] | outcome [13] | outcome [14] | outcome [15] | outcome [16] | outcome [20] | outcome [17]

CC(COc1ccccc1)NN (configuration not stated)
inactive: Potency [1] | Potency [2] | Potency [3] | Potency [4] | outcome [5] | Potency [6] | outcome [7] | outcome [8] | outcome [9] | outcome [10] | outcome [11] | outcome [12] | outcome [14] | outcome [16] | outcome [20] | outcome [17] | Potency [18] | Potency [19]

COc1cc(-c2ccc(=O)[nH]n2)ccc1OC(F)F
inactive: Potency [1] | Potency [3] | Potency [4] | outcome [5] | Potency [6] | outcome [7] | outcome [8] | outcome [9] | outcome [10] | outcome [14] | outcome [15] | outcome [16] | outcome [20] | outcome [17]
active: Potency [2] 13.3 µM

O=C(O)CCSCCC(=O)O
inactive: Potency [1] | Potency [2] | Potency [3] | Potency [4] | outcome [5] | Potency [6] | outcome [7] | outcome [8] | outcome [9] | outcome [10] | outcome [11] | outcome [13] | outcome [14] | outcome [15] | outcome [16] | outcome [20] | outcome [17] | Potency [18] | Potency [19]

CO/N=C(\C(=O)N[C@@H]1C(=O)N2C(C(=O)O)=C(CSc3nc(=O)c(O)nn3C)CS[C@H]12)c1csc(N)n1
inactive: Potency [1] | Potency [2] | Potency [3] | Potency [4] | outcome [5] | Potency [6] | outcome [7] | outcome [8] | outcome [9] | outcome [10] | outcome [11] | outcome [12] | outcome [13] | outcome [14] | outcome [15] | outcome [16] | outcome [17] | Potency [18] | Potency [19]

CC(CC=O)CC(C)(C)C (configuration not stated)
inactive: Potency [1] | Potency [2] | Potency [3] | Potency [4] | outcome [5] | Potency [6] | outcome [7] | outcome [8] | outcome [9] | outcome [10] | outcome [11] | outcome [12] | outcome [13] | outcome [14] | outcome [15] | outcome [16] | outcome [20] | outcome [17]

c1ccc(Cc2ccccc2)cc1
inactive: Potency [1] | Potency [2] | Potency [3] | Potency [4] | outcome [5] | outcome [7] | outcome [8] | outcome [9] | outcome [10] | outcome [11] | outcome [12] | outcome [13] | outcome [14] | outcome [15] | outcome [16] | outcome [20] | outcome [17] | Potency [18] | Potency [19]

Cc1ccc(C(=O)c2ccccc2)cc1
inactive: Potency [1] | Potency [2] | Potency [3] | Potency [4] | outcome [5] | outcome [7] | outcome [8] | outcome [9] | outcome [10] | outcome [11] | outcome [12] | outcome [13] | outcome [14] | outcome [16] | outcome [20] | outcome [17] | Potency [18] | Potency [19]

CCOc1ccccc1OCC
inactive: Potency [1] | Potency [2] | Potency [3] | Potency [4] | outcome [5] | outcome [7] | outcome [8] | outcome [9] | outcome [10] | outcome [11] | outcome [13] | outcome [14] | outcome [16] | outcome [20] | outcome [17] | Potency [18] | Potency [19]

CN1CC(=O)N/C1=N/C(=O)Nc1cccc(Cl)c1
active: Potency [6] 21.1 µM and 26.6 µM
inactive: Potency [1] | Potency [2] | Potency [3] | Potency [4] | outcome [5] | outcome [7] | outcome [10] | outcome [11] | outcome [12] | outcome [13] | outcome [14] | outcome [16] | outcome [17] | Potency [18] | Potency [19]

CC(C)CC(C)(N)C#N (configuration not stated)
inactive: Potency [1] | Potency [2] | Potency [3] | Potency [4] | outcome [5] | outcome [7] | outcome [8] | outcome [9] | outcome [10] | outcome [11] | outcome [12] | outcome [13] | outcome [14] | outcome [15] | outcome [16] | outcome [20] | outcome [17] | Potency [18]
